# Sampled rows, rich in hits. Any-hit rate of the full collection: about 7.3%.
# Rab9 promoter act – activates the Rab9 promoter | hit rate 2.8% among 320,000 | Potency, µM (doses to about 9.22 µM), without a hit: at the top dose activation, negative = inhibition, hits mostly activators | Huh7 Rab9 promoter-luciferase reporter, luminescence, 24 h; further: % of control where 0% means no effect; nearly all actives have a fitted effect of over 60% in size
#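 Quantitative HTS format; Huh7 Rab9-luciferase reporter cells (1500/well) receive compound 2 h post-plating, incubate 24 h at 37 °C, then get luciferase reagent for 10 min before luminescence reading.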
# SMN2 splice enh – increases expression of the SMN2 splice variant; HEK293 SMN2-luciferase splicing reporter, luminescence, 30-36 h; Potency, µM (series often up to 46.1 µM), for inactives: at the highest dose activity change, positive = activation, hits mostly activators; hit rate 2.8% among 210,000; further: % of control where 0% means no effect; nearly all actives have a fitted effect of over 55% in size
#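 HEK293 cells carry an SMN2 minigene-luciferase reporter in which exon 7 inclusion puts luciferase in frame. Cells were seeded at 2000 cells/well, attached for 10-12 hours, then exposed to compounds for 30-36 hours at 37C before ONE-Glo luminescence.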
# FLuc modulator – counter-screen for miR-21 project: firefly luciferase inhibitors or activators; P08659; hit rate 6.9% among 360,000; AID 588342; Potency, µM (highest dose often 57.5 µM), for the others: top-dose activity change, negative = inhibition, most hits filed as inhibitors; purified FLuc, Km substrates, luminescence inhibition;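 further: plate controls were vehicle for no effect and reference inhibitor for full effect; nearly all actives have a fitted effect of over 55% in size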
# Target sequence (P08659 whole entry, looked up): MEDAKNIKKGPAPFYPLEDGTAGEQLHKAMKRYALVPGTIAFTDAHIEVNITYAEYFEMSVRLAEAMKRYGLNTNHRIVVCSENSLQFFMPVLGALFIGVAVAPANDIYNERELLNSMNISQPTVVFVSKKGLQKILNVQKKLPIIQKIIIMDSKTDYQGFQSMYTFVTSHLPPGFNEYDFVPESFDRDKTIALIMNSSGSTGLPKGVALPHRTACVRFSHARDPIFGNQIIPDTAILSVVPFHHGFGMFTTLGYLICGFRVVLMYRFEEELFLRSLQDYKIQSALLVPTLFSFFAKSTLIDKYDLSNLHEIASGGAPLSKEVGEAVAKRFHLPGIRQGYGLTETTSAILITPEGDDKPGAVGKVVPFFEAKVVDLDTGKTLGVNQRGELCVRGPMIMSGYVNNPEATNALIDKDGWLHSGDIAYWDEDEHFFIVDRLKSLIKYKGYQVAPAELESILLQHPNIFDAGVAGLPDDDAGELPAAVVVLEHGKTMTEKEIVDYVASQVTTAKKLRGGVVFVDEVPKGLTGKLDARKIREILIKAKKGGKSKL
#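 Biochemical qHTS of compounds, final roughly 60 µM downward over six points, against 10 nM purified firefly luciferase using Km concentrations of substrates (10 uM D-luciferin, 10 uM ATP) in Tris acetate pH 7.5 buffer; luminescence output.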
# Luc counter – counter-screen: inhibitors of Kinase-Glo firefly luciferase | Q27757 | Kinase-Glo luciferase, ATP luminescence, 8 min | Potency, µM (series often up to 38.3 µM), for inactives: at the highest dose activity change, negative = inhibition, most hits filed as inhibitors | hit rate 0.28% among 200,000 | AID 1379; further: on the % scale 0 is the no-effect control and ±100 the full control effect; nearly all actives have a fitted effect of over 60% in size
#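 Inhibition of Kinase-Glo luciferase light generation was assessed at 10 uM ATP in pH 7.2 imidazole buffer, with luminescence measured after eight minutes at ambient temperature.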
# ELG1 genotoxic – inducers of genotoxicity in HEK293T ELG1-luciferase cells. HEK293T ELG1-luciferase reporter, luminescence, 16 h. Potency, µM (highest dose often 46 µM), for the others: at the top dose activity change, positive = activation, most hits filed as activators. hit rate 1.3% among 330,000; further: % of control where 0% means no effect; nearly all actives have a fitted effect of over 60% in size
#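 After overnight (16 hr) compound treatment at 37 °C, ELG1-luciferase HEK293T cells were lysed with ONE-Glo; luminescence quantified 30 min later at room temperature.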
# NPC1 prom act – activates the NPC1 promoter; AID 485313; hit rate 2.4% among 320,000; Huh7 NPC1 promoter luciferase reporter, 24 h; Potency, µM (top dose mostly 9.22 µM), for inactives: at the top dose activation, hits mostly activators; further: % of control where 0% means no effect; nearly all actives have a fitted effect of over 60% in size
#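 Stable NPC1-promoter luciferase Huh7 line; cpd (DMSO) 24 h, 37 °C, 5% CO2; Amplite luciferase reagent 10 min RT; luminescence readout. qHTS format.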
# * = called active by the depositor; ? = inconclusive; . = no result given; [ ] = another dose, or the depositor's remark. The call rests on the fitted dose curve; in most records, active means well fitted curve in the direction sought with a large enough effect; inconclusive means small, poorly fitted or top-dose-only effect, or another doubt; inactive means no such curve, though single readings can be large; an effect the other way counts as inactive or inconclusive. Potency means the concentration at half of the fitted maximal effect.
SMILES,Rab9 promoter act,SMN2 splice enh,FLuc modulator,Luc counter,ELG1 genotoxic,NPC1 prom act
Cc1cccc2cc3c(N)c(C(=O)N4CCOCC4)sc3nc12,0.56µM*,11µM*,3.8µM*,-10%,?,?
c1cncc(-c2nnc(-c3cccs3)o2)c1,?,1%,-14%,-2%,11%,15%
Cn1c(NCc2cccc(Br)c2)nc2ccccc21,3%,-10%,-15%,-4%,?,-1%
CCCc1nc2oc(C(=O)OCC)c(N)c2c2c1COC(C)(C)C2,7%,-17%,2%,-4%,2%,-2%
O=C1OCc2cc(-n3cccc3)ccc21,2%,-3%,-4%,2%,11%,-1%
COc1ccc(OC)c(/C=N/NC(=O)c2ccc(=O)[nH]n2)c1,5%,.,2%,.,-1%,0%
CCNC(=O)c1ccc(CSc2nc3ccccc3s2)cc1,-1%,.,5.4µM*,.,11%,6%
CCOC(=O)N1CCN(S(=O)(=O)c2ccc(C(=O)N(CCCN(C)C)c3nc4ccc(CC)cc4s3)cc2)CC1,?,.,7%,.,13%,?
O=C(/C=C/c1c[nH]c2ccccc12)c1ccccc1,3.5µM*,10µM*,5.4µM*,-1%,16µM*,3.2µM*
O=C(/C(N=Nc1cccc(C(F)(F)F)c1)=C(/O)c1cccs1)C(F)(F)F,29%,.,-3%,.,-9%,9%
CN(C)CCCN(C(=O)CCc1ccccc1)c1nc2ccc(Cl)cc2s1,-5%,-108%,2%,2%,-5%,-6%
Clc1ccc(-c2nnc3sc(-c4ccco4)nn23)c(Cl)c1,2%,4%,0%,0%,0%,6%
CCOC(=O)Cc1csc(NC(=S)NC(=O)c2ccccc2)n1,-10%,-14%,?,-1%,-3%,1%
COc1ccc(N2CCN(C(=O)c3cccc(NC(=O)c4nsc5ccccc45)c3)CC2)cc1,.,.,9.5µM*,.,.,.
COc1ccc(C(=O)Nc2cc(S(=O)(=O)c3ccc(Cl)cc3)c(O)c(C)c2C)cc1,.,15%,8.5µM*,.,.,.
COc1ccc(CCNC(=O)c2ccc(CN3CCOCC3)cc2)cc1,-3%,-15%,?,-1%,1%,12%
Cc1cc(/C=C(\C#N)C(=O)NC2CCCCCC2)c(C)[nH]1,23%,30%,?,-3%,10%,24%
O=C(Nc1nc2ccccc2[nH]1)c1cccc(F)c1,?,.,3µM*,.,2.9µM*,?
CC(=O)c1cccc(S(=O)(=O)Nc2cc(C(F)(F)F)ccc2N2CCOCC2)c1,-5%,.,5%,.,3%,-1%
COc1ccc(-c2cc(C(=O)OCC(=O)N3CCCC3)c3ccccc3n2)cc1,15%,32%,6µM*,-3%,-2%,15%
O=C(CSc1nc2ccccc2c(=O)n1-c1ccc(F)cc1)Nc1ccc(Cl)c(S(=O)(=O)N2CCOCC2)c1,-10%,-10%,?,0%,-3%,-3%
COc1cccc(CNC(=O)c2oc3ccc4c(c3c2C)C(=O)CC(C)(C)O4)c1OC,.,6%,3.4µM*,.,.,.
Cc1ccc(NCc2nc3ccccc3n2C)c(C)c1,0.71µM*,.,0.34µM*,.,1µM*,0.63µM*
O=C(O)c1cccc(N2C(=O)/C(=C/c3ccc([N+](=O)[O-])cc3)C=C2c2ccccc2)c1,7%,-15%,24µM*,-7%,-4%,0%
NC(=O)c1ccc(CSc2nc3ccccc3s2)cc1,2.8µM*,.,?,.,?,?
SMILES,Rab9 promoter act,SMN2 splice enh,FLuc modulator,Luc counter,ELG1 genotoxic,NPC1 prom act
COC(=O)c1c(-c2cccs2)csc1NC(=O)c1ccc(C)cc1,.,.,5.4µM*,.,.,.
COc1ccc2nc(NC(=O)Nc3cccc4ccccc34)sc2c1,?,?,?,0%,16%,22%
CCc1nc2sc3c(O)cc(=O)[nH]c3c2cc1C,-1%,.,15µM*,.,-1%,0%
CN(C)S(=O)(=O)c1ccc(Cl)c(NC(=O)COC(=O)/C=C/c2cnc3ccccc3n2)c1,9%,.,11µM*,.,4%,1%
CC(C)c1c(C(=O)N/N=C/c2cccnc2)nnn1-c1nonc1N,0%,.,-17%,.,-3%[9.26 µM],-2%
CC(C)C(C(=O)NC1=NCCS1)c1ccc(Cl)cc1 (stereo unspecified),-10%,-20%,-2%,3%,-11%,-14%
COc1ccc(NC(=O)CC#N)cc1OC,-2%,-13%,0%,-3%,-1%,0%
O=c1[nH]c(Cc2ccccc2)nc2c1oc1ccccc12,14%,3%,-6%,0%,2%,1%
Fc1ccc(-c2cnc(-c3cccs3)o2)cc1,3.5µM*,17%,6µM*,-3%,?,4µM*
COc1ccc(C2OCC3(O)C(c4ccc(OC)c(OC)c4)OCC23)cc1OC (stereo unspecified),-2%,.,0%,.,-3%,0%
O=S(=O)(c1ccccc1)c1nnn2c1nc(NCc1ccc(Cl)cc1)c1sccc12,.,.,1%,.,.,.
CCCC(=O)N=C1SC2CS(=O)(=O)CC2N1c1ccc(-c2nc3ccc(C)cc3s2)cc1 (stereo unspecified),4µM*,.,5.4µM*,.,21µM*,3.5µM*
O=C(c1ccccc1)c1cc2ccccc2o1,?,-6%,15µM*,1%,?,?
COc1ccc(C)cc1NC(=O)c1ccc(NC(=O)CC2SC(N3CCCC3)=NC2=O)cc1 (stereo unspecified),1%,-12%,3%,-3%,-1%,0%
Nc1nc(SCC(=O)c2cc3ccccc3o2)n[nH]1,-1%,.,-15%,-2%,-2%,-1%
Cc1ccc(Nc2nc3nonc3[nH]c2=O)cc1,?,17%,15µM*,1%,?,28%
COc1cccc(C(=O)Nc2nnc(C(C)C)s2)c1,1µM*,2.5µM*,3.4µM*,-6%,3.7µM*,3.5µM*
Cc1ccc(S(=O)(=O)Nc2nc(C)c(C(=O)N/N=C/c3ccccc3)s2)cc1,7%,-37%,6µM*,2%,-20%,-1%
CCN(CC)CCN(C(=O)c1cc2c(ccc3ccccc32)oc1=O)c1nc2cc3c(cc2s1)OCCO3,12%,.,-8%,.,18µM*,11%
Oc1ccc(NCc2ccc(OCc3ccccc3)cc2)cc1,-5%,21%,27µM*,.,?,-13%
O=[N+]([O-])c1cc(/C=N/N2CCN(C3c4ccccc4-c4ccccc43)CC2)ccc1Cl,0%,-13%,1%,2%,-1%,1%
COc1ccc(Br)cc1C(=O)NC(=S)Nc1ccc(CN2CCOCC2)cc1,-1%,.,-12%,.,-12%,-6%
COc1ccc(N/C=C/C(=O)c2ccc(Oc3ncccn3)cc2)cc1,6%,-10%,1.7µM*,0%,9%,9%
Cc1ccc(NC2=C([N+](=O)[O-])CS(=O)(=O)C2)cc1,13%,18%,13µM*,-3%,26%,8%
CN(Cc1cc(Cl)cc(Cl)c1O)Cc1c(O)ccc2ccccc12,.,-3%[9.22 µM],.,-2%[7.66 µM],.,.
CCCCC(=O)Nc1cccc(-c2nc3ncccc3o2)c1,5%,-29%,-16%,-5%,0%,-1%

# Assay outcomes (PubChem BioAssay)
